Legend:
Experiment in all cases: log2 ratio of Biotin-Ahx-Ub-VS probe labelling (fragment/DMSO); higher = less target engagement (more negative = stronger competition), active = hit call of the paper (q ≤ 0.05, log2 ratio ≤ -1)
Details in all cases: compound concentration: 200 uM; treatment time: 3 h
USP42 = molecular target: T1, USP42 (UniProt Q9H9J4)
T1 sequence (whole entry): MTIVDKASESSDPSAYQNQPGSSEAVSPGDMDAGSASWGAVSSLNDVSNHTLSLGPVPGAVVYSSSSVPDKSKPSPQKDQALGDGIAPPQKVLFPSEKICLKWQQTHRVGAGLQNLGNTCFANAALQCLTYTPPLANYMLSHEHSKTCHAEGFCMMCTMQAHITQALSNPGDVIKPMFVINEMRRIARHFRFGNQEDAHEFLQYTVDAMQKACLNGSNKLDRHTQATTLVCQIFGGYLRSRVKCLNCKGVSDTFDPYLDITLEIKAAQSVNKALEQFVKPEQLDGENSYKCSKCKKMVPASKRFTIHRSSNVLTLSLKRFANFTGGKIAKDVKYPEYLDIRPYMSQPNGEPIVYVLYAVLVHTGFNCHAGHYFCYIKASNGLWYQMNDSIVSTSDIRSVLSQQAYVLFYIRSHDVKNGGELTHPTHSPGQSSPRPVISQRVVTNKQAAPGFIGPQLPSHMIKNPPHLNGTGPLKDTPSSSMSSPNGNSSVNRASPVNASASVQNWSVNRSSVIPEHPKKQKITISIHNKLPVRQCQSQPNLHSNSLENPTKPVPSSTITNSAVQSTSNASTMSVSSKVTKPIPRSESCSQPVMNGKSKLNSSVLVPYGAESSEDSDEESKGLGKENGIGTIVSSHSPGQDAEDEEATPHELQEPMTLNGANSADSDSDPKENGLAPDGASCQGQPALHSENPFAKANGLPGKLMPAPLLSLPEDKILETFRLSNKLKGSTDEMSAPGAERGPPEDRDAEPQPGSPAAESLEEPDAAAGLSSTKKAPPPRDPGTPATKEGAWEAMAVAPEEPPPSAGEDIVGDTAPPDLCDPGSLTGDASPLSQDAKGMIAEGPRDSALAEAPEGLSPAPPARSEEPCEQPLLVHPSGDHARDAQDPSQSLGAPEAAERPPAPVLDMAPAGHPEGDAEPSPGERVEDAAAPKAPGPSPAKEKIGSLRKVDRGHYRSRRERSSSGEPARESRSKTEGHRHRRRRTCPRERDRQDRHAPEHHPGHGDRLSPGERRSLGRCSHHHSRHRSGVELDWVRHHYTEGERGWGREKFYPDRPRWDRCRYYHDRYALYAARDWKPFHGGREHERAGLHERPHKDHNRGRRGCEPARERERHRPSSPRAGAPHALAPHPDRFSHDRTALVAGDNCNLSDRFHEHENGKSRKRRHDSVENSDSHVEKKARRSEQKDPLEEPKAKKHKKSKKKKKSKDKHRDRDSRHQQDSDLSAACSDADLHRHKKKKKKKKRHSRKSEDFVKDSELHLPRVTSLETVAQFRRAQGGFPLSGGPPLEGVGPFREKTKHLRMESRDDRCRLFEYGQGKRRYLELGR
Procedure, shortened: (§1)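 Triplicate samples of HEK293T lysate, 495 µg each, received fragment at 200 µM or vehicle for 3 h, followed by Biotin-Ahx-Ub-VS (0.5 µM final) for 1 h. After NeutrAvidin enrichment of labelled DUBs and LysC/trypsin digestion, peptides were run by diaPASEF LC-MS/MS. The values are average log2 fragment/vehicle ratios from global-median-normalised Spectronaut label-free quantities, tested by unpaired t-test on proteins having ≥2 unique peptides.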

USP46 = USP46 (UniProt P62068)
USP46, sequence (P62068 whole entry): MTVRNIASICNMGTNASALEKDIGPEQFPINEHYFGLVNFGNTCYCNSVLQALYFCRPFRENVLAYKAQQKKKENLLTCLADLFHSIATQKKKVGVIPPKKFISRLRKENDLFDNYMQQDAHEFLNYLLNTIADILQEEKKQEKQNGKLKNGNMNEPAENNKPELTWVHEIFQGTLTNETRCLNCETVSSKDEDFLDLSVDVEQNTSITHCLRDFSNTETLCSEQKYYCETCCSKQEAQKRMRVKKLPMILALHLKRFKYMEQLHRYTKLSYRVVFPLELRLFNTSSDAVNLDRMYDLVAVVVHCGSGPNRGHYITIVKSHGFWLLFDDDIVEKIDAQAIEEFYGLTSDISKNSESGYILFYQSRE
Procedure, shortened: as §1

USP47 = molecular target: T2, USP47 (UniProt Q96K76)
T2 sequence (whole entry): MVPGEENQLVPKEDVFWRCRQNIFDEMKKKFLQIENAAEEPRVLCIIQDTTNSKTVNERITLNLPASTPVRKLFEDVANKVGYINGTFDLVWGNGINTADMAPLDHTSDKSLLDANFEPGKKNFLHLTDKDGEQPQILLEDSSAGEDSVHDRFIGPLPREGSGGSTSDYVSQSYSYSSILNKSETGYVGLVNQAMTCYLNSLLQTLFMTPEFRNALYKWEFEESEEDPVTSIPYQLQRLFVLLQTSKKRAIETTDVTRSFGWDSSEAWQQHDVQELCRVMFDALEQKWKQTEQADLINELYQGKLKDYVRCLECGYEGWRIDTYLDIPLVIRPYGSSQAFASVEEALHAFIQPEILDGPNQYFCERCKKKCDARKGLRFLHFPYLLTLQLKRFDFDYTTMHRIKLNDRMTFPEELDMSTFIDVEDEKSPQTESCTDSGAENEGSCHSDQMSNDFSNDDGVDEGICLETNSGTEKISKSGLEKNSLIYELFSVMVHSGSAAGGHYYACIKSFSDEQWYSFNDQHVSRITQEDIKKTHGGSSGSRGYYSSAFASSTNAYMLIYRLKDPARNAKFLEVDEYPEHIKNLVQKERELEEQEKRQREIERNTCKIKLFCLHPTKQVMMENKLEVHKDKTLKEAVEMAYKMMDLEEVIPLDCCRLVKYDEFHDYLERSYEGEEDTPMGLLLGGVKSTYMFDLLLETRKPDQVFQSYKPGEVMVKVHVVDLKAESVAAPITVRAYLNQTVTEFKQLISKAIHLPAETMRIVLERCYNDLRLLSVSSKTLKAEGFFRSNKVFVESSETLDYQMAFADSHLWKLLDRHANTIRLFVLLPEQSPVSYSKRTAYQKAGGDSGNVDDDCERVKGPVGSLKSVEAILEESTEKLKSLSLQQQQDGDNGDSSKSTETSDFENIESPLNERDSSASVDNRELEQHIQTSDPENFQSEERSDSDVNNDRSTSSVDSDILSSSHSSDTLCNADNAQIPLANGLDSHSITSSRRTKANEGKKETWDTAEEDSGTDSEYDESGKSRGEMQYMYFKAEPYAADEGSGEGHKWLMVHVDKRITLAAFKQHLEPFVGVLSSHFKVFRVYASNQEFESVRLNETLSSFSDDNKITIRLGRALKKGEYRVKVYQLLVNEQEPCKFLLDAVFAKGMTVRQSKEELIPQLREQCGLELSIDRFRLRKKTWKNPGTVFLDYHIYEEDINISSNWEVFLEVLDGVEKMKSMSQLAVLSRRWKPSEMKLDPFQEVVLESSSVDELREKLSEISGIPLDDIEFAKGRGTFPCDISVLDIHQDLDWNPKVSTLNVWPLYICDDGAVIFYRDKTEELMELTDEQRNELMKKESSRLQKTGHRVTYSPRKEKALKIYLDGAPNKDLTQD
Procedure, shortened: as §1

USP48 = molecular target: T3, USP48 (UniProt Q86UV5)
T3 sequence (whole entry): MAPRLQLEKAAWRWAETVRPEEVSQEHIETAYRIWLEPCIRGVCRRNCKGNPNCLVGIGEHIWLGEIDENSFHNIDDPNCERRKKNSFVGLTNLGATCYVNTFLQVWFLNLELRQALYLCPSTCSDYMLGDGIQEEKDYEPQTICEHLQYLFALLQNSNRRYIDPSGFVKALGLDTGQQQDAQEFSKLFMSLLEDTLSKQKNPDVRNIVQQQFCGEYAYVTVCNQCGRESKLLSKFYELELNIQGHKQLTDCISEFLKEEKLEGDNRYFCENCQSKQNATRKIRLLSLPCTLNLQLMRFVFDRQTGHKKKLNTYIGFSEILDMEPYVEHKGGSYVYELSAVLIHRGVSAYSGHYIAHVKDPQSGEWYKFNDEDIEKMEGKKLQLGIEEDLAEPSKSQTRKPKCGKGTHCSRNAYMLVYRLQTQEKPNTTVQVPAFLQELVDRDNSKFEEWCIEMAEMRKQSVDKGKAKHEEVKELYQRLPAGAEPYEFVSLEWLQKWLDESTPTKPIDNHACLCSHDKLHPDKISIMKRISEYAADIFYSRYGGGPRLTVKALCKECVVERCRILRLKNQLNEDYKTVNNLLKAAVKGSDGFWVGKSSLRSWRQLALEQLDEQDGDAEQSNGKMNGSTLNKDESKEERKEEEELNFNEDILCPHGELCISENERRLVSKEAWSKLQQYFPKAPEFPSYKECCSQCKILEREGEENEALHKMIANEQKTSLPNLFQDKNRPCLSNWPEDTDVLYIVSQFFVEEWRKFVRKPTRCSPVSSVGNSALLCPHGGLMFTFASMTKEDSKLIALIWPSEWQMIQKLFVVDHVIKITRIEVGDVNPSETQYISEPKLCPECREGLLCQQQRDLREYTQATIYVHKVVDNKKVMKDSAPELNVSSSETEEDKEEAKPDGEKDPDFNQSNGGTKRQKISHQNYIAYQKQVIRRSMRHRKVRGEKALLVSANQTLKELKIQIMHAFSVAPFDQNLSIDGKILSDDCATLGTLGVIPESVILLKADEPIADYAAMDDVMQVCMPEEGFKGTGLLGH
Procedure, shortened: as §1

USP5 = molecular target: T4, USP5 (UniProt P45974)
T4 sequence (whole entry): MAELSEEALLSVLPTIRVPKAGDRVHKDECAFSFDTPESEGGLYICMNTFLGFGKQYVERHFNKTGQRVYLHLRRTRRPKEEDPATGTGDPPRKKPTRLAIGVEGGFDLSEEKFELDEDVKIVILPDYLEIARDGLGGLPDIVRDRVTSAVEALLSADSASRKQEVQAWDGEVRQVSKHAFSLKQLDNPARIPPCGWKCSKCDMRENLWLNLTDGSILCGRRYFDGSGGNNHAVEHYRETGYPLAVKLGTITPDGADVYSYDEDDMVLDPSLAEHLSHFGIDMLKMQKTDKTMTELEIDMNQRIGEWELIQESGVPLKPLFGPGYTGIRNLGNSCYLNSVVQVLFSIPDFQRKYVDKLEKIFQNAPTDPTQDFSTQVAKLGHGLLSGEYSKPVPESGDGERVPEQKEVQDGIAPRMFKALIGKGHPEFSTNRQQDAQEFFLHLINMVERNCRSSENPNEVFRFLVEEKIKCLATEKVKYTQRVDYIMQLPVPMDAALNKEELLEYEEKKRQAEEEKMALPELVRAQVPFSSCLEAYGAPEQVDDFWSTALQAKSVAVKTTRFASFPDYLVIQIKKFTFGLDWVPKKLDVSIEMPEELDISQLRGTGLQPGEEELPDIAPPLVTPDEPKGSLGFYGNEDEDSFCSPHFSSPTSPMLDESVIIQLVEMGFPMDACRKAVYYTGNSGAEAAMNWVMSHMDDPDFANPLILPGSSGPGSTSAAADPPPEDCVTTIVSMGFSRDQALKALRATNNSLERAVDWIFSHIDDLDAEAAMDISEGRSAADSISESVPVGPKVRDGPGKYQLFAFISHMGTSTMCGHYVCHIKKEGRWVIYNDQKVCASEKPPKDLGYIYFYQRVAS
Procedure, shortened: as §1

USP54 = USP54 (UniProt Q70EL1)
USP54, sequence (Q70EL1 whole entry): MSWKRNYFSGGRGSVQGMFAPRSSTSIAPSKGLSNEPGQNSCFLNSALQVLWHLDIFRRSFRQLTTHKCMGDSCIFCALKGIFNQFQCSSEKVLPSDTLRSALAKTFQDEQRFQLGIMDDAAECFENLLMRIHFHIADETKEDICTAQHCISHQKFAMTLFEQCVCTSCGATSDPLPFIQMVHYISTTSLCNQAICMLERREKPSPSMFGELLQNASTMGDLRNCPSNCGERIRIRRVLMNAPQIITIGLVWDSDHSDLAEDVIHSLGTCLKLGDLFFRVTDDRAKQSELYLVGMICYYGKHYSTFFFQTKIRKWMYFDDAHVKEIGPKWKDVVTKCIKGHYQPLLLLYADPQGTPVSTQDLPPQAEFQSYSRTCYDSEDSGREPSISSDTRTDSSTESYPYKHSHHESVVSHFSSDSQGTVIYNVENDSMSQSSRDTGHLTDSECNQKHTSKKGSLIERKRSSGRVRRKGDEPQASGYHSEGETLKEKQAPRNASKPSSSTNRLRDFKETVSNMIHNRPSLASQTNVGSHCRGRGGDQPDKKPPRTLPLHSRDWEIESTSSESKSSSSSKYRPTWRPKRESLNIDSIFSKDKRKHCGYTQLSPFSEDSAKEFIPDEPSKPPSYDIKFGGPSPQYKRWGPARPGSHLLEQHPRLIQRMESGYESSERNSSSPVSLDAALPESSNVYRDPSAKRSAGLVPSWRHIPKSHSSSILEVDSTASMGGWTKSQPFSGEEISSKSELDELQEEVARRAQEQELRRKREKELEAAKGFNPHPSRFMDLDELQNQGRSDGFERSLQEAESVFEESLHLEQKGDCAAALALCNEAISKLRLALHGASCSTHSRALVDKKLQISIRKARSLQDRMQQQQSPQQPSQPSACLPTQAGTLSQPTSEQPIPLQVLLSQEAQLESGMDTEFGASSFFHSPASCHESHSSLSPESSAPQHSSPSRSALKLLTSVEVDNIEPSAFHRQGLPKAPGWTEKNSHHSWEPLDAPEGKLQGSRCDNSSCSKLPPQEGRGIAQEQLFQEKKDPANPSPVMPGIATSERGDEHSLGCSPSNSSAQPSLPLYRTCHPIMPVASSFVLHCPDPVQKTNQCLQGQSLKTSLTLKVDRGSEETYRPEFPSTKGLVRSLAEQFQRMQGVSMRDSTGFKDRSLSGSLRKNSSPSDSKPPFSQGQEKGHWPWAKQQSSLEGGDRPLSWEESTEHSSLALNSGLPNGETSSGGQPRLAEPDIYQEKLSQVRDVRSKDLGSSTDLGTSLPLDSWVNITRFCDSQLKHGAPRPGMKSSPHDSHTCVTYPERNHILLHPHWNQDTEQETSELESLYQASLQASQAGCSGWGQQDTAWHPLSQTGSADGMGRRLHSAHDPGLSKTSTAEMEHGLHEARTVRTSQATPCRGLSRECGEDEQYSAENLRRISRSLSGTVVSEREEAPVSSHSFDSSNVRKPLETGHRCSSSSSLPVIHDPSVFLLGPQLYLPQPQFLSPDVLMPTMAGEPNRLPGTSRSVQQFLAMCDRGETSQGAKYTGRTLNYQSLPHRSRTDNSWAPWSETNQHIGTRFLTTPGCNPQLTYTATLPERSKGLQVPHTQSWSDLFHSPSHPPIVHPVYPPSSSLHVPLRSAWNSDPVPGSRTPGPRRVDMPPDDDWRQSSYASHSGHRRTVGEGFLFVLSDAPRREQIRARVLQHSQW
Procedure, shortened: as §1

USP7 = USP7 (UniProt Q93009)
USP7, sequence (Q93009 whole entry, looked up): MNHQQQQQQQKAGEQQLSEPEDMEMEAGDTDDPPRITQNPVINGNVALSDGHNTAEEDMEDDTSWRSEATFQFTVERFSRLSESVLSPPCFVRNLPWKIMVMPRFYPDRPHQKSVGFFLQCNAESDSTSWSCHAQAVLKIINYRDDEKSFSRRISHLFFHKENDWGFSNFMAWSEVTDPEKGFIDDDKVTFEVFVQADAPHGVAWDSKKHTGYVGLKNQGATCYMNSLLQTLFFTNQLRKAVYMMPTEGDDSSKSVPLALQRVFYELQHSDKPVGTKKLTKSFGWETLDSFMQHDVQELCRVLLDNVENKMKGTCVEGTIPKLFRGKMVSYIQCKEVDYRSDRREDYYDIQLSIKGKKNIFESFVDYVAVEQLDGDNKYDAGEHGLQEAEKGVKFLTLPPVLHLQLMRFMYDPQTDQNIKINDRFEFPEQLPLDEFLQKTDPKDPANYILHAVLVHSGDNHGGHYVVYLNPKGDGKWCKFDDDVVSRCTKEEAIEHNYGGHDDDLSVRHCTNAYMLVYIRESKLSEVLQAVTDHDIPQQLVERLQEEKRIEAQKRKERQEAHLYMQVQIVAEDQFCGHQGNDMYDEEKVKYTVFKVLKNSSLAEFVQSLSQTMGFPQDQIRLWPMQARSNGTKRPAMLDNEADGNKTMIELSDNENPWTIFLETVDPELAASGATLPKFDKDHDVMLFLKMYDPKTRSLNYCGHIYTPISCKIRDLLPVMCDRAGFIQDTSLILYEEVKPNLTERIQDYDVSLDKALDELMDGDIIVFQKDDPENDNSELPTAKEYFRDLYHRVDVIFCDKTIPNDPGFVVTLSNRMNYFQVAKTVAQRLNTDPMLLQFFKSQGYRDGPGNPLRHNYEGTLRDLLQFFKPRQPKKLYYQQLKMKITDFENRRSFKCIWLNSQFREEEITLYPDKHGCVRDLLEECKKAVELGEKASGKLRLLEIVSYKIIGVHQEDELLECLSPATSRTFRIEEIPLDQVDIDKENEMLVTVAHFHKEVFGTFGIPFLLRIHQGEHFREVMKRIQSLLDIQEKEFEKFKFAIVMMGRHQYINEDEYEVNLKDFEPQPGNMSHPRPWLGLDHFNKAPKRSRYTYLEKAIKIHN
Procedure, shortened: as §1

USP8 = molecular target: T5, USP8 (UniProt P40818)
T5 sequence (whole entry): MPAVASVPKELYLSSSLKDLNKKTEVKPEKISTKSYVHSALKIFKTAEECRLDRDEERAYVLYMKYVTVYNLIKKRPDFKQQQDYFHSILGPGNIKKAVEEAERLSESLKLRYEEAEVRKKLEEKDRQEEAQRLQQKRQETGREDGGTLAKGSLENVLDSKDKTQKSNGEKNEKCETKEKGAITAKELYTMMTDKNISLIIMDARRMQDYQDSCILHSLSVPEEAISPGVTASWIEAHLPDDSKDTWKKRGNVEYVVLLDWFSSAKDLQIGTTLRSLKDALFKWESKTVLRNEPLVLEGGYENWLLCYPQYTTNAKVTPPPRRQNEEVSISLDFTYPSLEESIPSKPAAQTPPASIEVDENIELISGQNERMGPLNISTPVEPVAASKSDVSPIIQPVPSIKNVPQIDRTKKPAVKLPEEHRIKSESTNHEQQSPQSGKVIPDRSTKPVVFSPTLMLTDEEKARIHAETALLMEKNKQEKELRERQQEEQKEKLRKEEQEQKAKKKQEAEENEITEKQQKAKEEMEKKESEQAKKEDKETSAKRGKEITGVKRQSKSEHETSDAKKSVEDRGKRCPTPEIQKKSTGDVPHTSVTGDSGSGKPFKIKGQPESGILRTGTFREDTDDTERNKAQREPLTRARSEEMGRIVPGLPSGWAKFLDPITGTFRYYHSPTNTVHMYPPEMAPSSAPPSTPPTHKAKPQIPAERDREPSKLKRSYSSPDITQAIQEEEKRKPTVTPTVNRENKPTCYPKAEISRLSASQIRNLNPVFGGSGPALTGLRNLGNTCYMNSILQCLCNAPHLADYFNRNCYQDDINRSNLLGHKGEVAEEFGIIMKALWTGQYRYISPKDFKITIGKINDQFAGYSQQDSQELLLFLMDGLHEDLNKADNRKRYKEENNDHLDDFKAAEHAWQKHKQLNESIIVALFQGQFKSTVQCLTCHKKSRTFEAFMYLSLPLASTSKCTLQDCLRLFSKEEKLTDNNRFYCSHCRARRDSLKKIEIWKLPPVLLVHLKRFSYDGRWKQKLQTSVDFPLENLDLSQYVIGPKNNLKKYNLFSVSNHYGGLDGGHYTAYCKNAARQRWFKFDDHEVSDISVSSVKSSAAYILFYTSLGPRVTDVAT
Procedure, shortened: as §1

USP9X = USP9X (UniProt Q93008)
Procedure, shortened: as §1

UniProt O00487 = molecular target: UniProt O00487
UniProt O00487, sequence (O00487 whole entry): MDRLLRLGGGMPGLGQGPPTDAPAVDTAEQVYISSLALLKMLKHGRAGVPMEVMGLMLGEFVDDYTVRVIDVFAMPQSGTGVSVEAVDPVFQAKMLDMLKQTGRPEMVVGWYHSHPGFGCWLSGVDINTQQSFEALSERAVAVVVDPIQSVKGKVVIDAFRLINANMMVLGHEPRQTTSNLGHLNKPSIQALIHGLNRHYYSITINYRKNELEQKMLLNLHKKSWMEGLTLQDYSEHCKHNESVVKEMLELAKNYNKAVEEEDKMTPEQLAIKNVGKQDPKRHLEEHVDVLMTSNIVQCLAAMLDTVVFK
Procedure, shortened: as §1

Measured: log2 ratio of Biotin-Ahx-Ub-VS probe labelling

Cl.Cn1ncc2c1CC(NC(=O)CCl)CC2 (stereo not given)
inactive: USP42 0.421 | USP46 0.116 | USP47 0.118 | USP48 0.191 | USP5 0.0298 | USP54 -0.146 | USP7 -0.063 | USP8 -0.0427 | USP9X -0.0203 | UniProt O00487 -0.0601
